Reference: PubChem BioAssay AID652054 (National Center for Advancing Translational Sciences (NCATS), 2013)
Out of some 360,000 compounds screened, about 9,100 (2.5%) were called active. About 4% were inconclusive and are not listed. The full list was thinned out, with actives kept by preference. A number with no mark means an inactive call. No stated cut-off is given here; in the data, active means max response below about -50%; inconclusive means no clear call, values can overlap the other calls; inactive means above that.

The compounds below were run against D(3) dopamine receptor (Homo sapiens) (UniProt P35462) (assay: qHTS of D3 Dopamine Receptor Antagonist: qHTS). Conditions: D3R cells, DiscoveRx beta-arrestin luminescence, antagonist mode; active compounds read low.
D(3) dopamine receptor (Homo sapiens), sequence (P35462 whole entry, looked up): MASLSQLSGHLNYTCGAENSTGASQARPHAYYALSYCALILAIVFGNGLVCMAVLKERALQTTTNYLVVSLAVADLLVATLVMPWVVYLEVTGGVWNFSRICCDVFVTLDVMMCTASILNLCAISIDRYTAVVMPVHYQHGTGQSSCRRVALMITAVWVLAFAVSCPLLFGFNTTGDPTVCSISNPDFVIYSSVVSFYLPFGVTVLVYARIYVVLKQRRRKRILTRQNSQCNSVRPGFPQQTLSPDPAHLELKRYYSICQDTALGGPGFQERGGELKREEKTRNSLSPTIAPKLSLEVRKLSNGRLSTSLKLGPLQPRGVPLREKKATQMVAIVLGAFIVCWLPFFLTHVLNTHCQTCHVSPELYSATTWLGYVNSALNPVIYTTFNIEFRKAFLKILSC
Outline: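 Cells plated overnight at 1500 cells/well, then exposed to library compounds with dopamine controls for 90 minutes at 37 degrees C. DiscoveRx reagent added for 30–60 minutes at room temperature; luminescence read, quantitative HTS format.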
On the % scale 0 is the no-effect control and ±100 the full control effect.

Compound	max response, negative = inhibition
O=C1c2cccc3cc(Br)cc(c23)C(=O)N1Nc1ccccc1	-62.9% (active)
CC(=O)Nc1cc(-c2cccc(CO)c2)cn2c(-c3cccc(C(F)(F)F)c3)cnc12	-52.6% (active)
Cn1c(CC(=O)NNC(=O)c2ccccc2F)nc2ccccc21	5.88%
COc1ccccc1CN1CCCC(N2CCN(c3ccc(F)cc3)CC2)C1 (stereo not given)	4.28%
O=C1NC[C@H](CCCCN2C[C@H](Cc3ccc(O)cc3)N(CCc3ccccc3)C(=O)C2=O)N(CCc2ccccc2)C1=O	4.98%
COc1ccc(S(=O)(=O)NC(=O)C2(C)CCN2C(=O)c2ccccc2CCc2ccccc2)cc1 (stereo not given)	-6.13%
Cn1c(=O)[nH]c(=O)c2c1nc(N1CCN(C(c3ccccc3)c3ccccc3)CC1)n2CCO	6.48%
Cc1ccc(-c2ccc(/C=C(\C#N)C(N)=S)o2)c([N+](=O)[O-])c1	-5.05%
CC(C)NS(=O)(=O)c1ccc(NC(=O)c2cccnc2)cc1	0%
Brc1ccc(CN2CC[C@H]3C=CCc4cccc(c43)C2)cc1	-107% (active)
CCC1Nc2ncnc(N3CCN(c4ccccc4)CC3)c2N(Cc2ccc(Cl)cc2)C1=O (stereo not given)	-73.8% (active)
O=C(NCC1CCC(C(=O)O)CC1)OCc1ccccc1 (stereo not given)	22%
COCOCCn1cc(CN2CCS(=O)(=O)N(Cc3ccc(-c4ccc(OC)cc4)cc3)C(CC(C)C)C2=O)nn1 (stereo not given)	10.8%
CC1(C(=O)NS(=O)(=O)c2ccccc2)CCN1C(=O)C1CCCCC1 (stereo not given)	-29.5%
COc1ccc(-c2cc(NC=O)c3ncc(-c4cccc(C(=O)N(C)C)c4)n3c2)c(OC)c1	-2.96%
CC1CCCCN1S(=O)(=O)c1ccc(C(=O)Nc2nnc(-c3cccs3)o2)cc1 (stereo not given)	-63.3% (active)
CCC(=O)N1Cc2cc(C(=O)NCc3cccc(F)c3)nc(-c3cccc(C4=CCCC4)c3)c2[C@H]1CCO	-8.57%
Cc1cccc(-n2c(O)c(C=Nc3ccccc3N)c(=O)[nH]c2=O)c1	-114% (active)
COC(=O)[C@@]12C[C@@H](CC(=O)N3CCCCC3)C(=O)N(Cc3ccc4c(c3)OCO4)C1=CCC(C)(C)C2	-15.1%
CCOC(=O)N1CCN(S(=O)(=O)c2ccc(Br)cc2)CC1	8.1%
O=S1(=O)CC(N2CCN(Cc3ccccc3F)CC2)CN1Cc1cn(Cc2ccccc2)nn1 (stereo not given)	0%
Cc1cccc(CN2CCN(C3CN(Cc4cn(Cc5cc(C)cc(C)c5)nn4)S(=O)(=O)C3)CC2)c1 (stereo not given)	0.506%
O=C(NCCCN1CCCCCC1)C1CC(=O)N(C2CCCC2)C1 (stereo not given)	10.5%
O=C(NCC(F)(F)F)c1ccc(S(=O)(=O)NCCc2ccc3c(c2)OCCO3)cc1	18.6%
CC(=O)N1CCN(CC(c2ccccc2)c2ccccc2)CC1	18.7%
CCc1ccccc1OCC(=O)Nc1nnc(C2CC2)s1	-9.37%
O=C(NCc1ccco1)c1cccc(-c2ccc3nncn3c2)c1	-9.17%
CCOC(=O)C(=Cc1ccccc1OC)C(=O)OCC	-20.5%

Compound	max response, negative = inhibition
CC1Cc2[nH][nH]c(=O)c2C(C2CCCC2)O1 (stereo not given)	0%
CC1(C)CC(=O)C2=C(C1)N=C1SCCC(=O)N1C2c1ccc(C(F)(F)F)cc1 (stereo not given)	-94.4% (active)
CCc1ccc2c(c1)NC(=O)C2(C)Cc1ccc(OC(F)(F)F)cc1 (stereo not given)	16.6%
O=C(c1cc(C(=O)N2CCN(c3ccc(F)cc3)CC2)cc([N+](=O)[O-])c1)N1CCN(c2ccc(F)cc2)CC1	-2.24%
COc1cccc(/C=C/C(=O)Nc2ccc3c(c2)OCCO3)c1	-6.81%
CC(C)Nc1nc(N(c2ccccc2)c2ccccc2)nc(-n2ccnc2)n1	16.7%
NC(=O)c1ccc(CN2CCC(Cc3ccccc3)CC2)cc1	-23.1%
Cc1cc(OCCCN2CCN(Cc3ccccc3)CC2)ccc1[N+](=O)[O-]	-14.9%
CCCCNC(=O)C[C@@H]1C[C@@]2(C(=O)OCC)CCC=C2N(Cc2cccc3ccccc23)C1=O	0%
COc1ccc(/C=C(\NC(=O)c2ccccc2)C(=O)NCCN2CCOCC2)cc1OC	-3.81%
CC1(Cc2ccccc2C#N)C(=O)Nc2ccc(-c3ccc4[nH]ccc4c3)cc21 (stereo not given)	-15.9%
O=C(CCN1CCCCC1)N=Nc1c(O)[nH]c2ccccc12	-96.3% (active)
COc1cccc(NC(=O)[C@H](Cc2c[nH]c3ccccc23)NC(=O)[C@@H]2Cc3ccccc3CN2)c1	0%
S=C1Nc2cc(Cl)ccc2Sc2ccccc21	4.03%
COc1cc(C(=O)NC2CCN(Cc3ccccc3)CC2)cc(Cl)c1OC(C)C	-71.6% (active)
CN(C)CCOc1ccc(Cl)cc1C(C)(C)C	-51.2% (active)
O=C(Nc1ccc(Cl)cc1)c1csc([C@@H]2O[C@H](CO)[C@H](O)[C@H](O)[C@H]2O)n1	-15.5%
CC1(C(=O)NCc2ccccc2)CSCC(=O)N1CCCN1CCOCC1 (stereo not given)	2.3%
Cc1ccc(CNCc2ccc3c(c2)OCO3)c(C)c1	-3.23%
CCSC1=C(C#N)C(=O)n2c1cc1c2CCCC1	-65.6% (active)
Cc1ccc(C(NC(=O)C2CCN(CCOc3ccc(Cl)cc3Cl)CC2)c2ccccn2)cc1 (stereo not given)	-3.28%
C[C@H]1CN([C@@H](C)CO)C(=O)CCCn2cc(nn2)CO[C@@H]1CN(C)S(=O)(=O)c1cccc(C#N)c1	14.4%
O=C(Nc1ccc(Cl)cc1)c1csc([C@H]2C[C@H](O)[C@@H](CO)O2)n1	0%
Cc1nnc(SCC(=O)NNC(=O)c2ccc(Cl)cc2)n1CC1CCCO1 (stereo not given)	-18.7%
CCCCN(CC)CCCNC(=O)CS(=O)(=O)Cc1nc(-c2cccc(OC)c2)oc1C	-50.9% (active)
Cc1noc(C)c1C(=O)N1CCC1(C)C(=O)NS(=O)(=O)c1ccc(C#N)cc1 (stereo not given)	13.1%
CCCCOCCCNC(=O)C[C@@H]1C[C@@]2(C(=O)OCC)CCCC=C2N(CCC2=CCCCC2)C1=O	2.81%
